Measurements: PubChem BioAssay (NCATS)
Inconclusive results are not listed. A call without a number means that no potency is given here. Active and inactive are the calls of the source. Calls follow the shape of the dose curve; as a rule, active = well fitted curve in the direction sought with a large enough effect; inconclusive = small, poorly fitted or top-dose-only effect, or another doubt; inactive = no such curve, though single readings can be large; an effect the other way counts as inactive or inconclusive.

Tests used:
[1] = molecular target: Muscarinic acetylcholine receptor M1 (Rattus norvegicus) (UniProt P08482); assay: qHTS Assay for Antagonists of Acetylcholine Muscarinic M1 Receptor: Kinetic Measurement of Intracellular Calcium Response (AID 943); also: nearly all actives have a fitted effect of over 75% in size
How it was run: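 Antagonism is measured as inhibition of the carbachol-evoked calcium rise in CHO cells transfected with rat M1. Cells are dye-loaded, exposed to compound for 10 min, then stimulated with 100 nM carbachol (EC80).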

[2] = molecular target: Cytochrome P450 3A4 (Homo sapiens) (UniProt P08684); assay: qHTS Assay for Activators of Cytochrome P450 3A4 (AID 885); also: nearly all actives have a fitted effect of over 65% in size
How it was run: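 Luminescent readout of luciferin formed from 25 uM Luciferin-PPXE (KM level) by 20 nM CYP3A4 in 200 mM KPO4, with 60 min NADPH-driven reaction at room temperature after 10 min compound exposure. Ketoconazole (57 uM) defined 100% inhibition.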

[3] = molecular target: Cytochrome P450 3A4 (Homo sapiens) (UniProt P08684); assay: qHTS Assay for Inhibitors and Substrates of Cytochrome P450 3A4 (AID 884); also: nearly all actives have a fitted effect of over 50% in size
How it was run: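 Luminescent readout of luciferin produced by CYP3A4 (20 nM) dealkylation of Luciferin-PPXE, 25 uM (its KM). NADPH-driven reaction ran 60 min at RT after 10 min compound preincubation; data scaled to 57 uM ketoconazole as 100% inhibition.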
Potency is read from the fitted curve at half-maximal effect.

Cytochrome P450 3A4 (Homo sapiens), sequence (P08684 whole entry, looked up): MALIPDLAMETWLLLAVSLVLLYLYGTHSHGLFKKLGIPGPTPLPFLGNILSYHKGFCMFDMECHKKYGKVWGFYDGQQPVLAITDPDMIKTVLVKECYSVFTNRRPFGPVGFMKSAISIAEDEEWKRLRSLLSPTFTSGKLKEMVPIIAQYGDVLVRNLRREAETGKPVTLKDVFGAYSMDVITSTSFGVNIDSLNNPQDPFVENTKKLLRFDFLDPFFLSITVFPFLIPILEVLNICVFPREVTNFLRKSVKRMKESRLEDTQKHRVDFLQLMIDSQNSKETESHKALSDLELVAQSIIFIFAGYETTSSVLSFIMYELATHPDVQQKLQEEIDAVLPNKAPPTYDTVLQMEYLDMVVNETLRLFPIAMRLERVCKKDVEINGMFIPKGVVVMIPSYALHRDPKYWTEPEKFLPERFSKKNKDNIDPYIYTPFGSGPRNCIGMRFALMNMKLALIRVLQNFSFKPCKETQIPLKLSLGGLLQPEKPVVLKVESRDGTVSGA
Muscarinic acetylcholine receptor M1 (Rattus norvegicus), sequence (P08482 whole entry, looked up): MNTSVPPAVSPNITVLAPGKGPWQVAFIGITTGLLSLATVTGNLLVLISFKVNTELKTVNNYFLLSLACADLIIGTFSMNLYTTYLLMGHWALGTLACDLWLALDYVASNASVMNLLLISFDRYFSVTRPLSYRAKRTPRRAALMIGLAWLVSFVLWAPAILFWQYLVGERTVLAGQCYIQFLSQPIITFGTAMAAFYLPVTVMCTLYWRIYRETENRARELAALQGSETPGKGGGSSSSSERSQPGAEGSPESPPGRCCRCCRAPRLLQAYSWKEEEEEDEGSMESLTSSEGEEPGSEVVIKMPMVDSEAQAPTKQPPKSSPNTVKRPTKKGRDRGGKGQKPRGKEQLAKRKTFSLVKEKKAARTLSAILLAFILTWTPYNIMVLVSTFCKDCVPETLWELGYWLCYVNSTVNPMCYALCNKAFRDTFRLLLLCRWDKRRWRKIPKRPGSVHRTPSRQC

Compound: CC1(C)CCC(NC(=O)[C@H](N)CCC(=O)O)CC1
- Potency [1]: inactive

Compound: COc1cc([C@H](O)CO)ccc1O
- Potency [2]: inactive
- Potency [1]: inactive

Compound: CCCC[C@]1(C2CCCC2)Cc2cc(OCC(=O)O)c(Cl)c(Cl)c2C1=O
- Potency [2]: inactive
- Potency [1]: inactive

Compound: COc1cc([C@H](O)C(=O)O)ccc1O
- Potency [1]: inactive

Compound: Cc1ccccc1CNc1ncnc2c1ncn2[C@@H]1O[C@@H](CO)[C@H](O)[C@@H]1O
- Potency [1]: inactive

Compound: O=C1C(=O)c2ccccc2C(O)=C1C(C1=C(O)c2ccccc2C(=O)C1=O)c1ccc(Cl)cc1
- Potency [2]: inactive

Compound: CCCC[S@@](=N)(=O)CC[C@@H](N)C(=O)O
- Potency [1]: inactive

Compound: COc1c2c(nc3ccccc13)O[C@@H]([C@@](C)(O)CO)C2
- Potency [1]: inactive

Compound: CN1[C@@H]2CC[C@H]1CC(NC(=O)c1nn(C)c3ccccc13)C2 (some centres not stated)
- Potency [1]: inactive

Compound: CCCCCCCCCCCCCCCC(=O)NC[C@@H](COP(=O)([O-])OCC[N+](C)(C)C)OCC
- Potency [2]: inactive
- Potency [1]: 11.2 µM (active)

Compound: Nc1c2c(nc3ccccc13)CCC[C@H]2O
- Potency [1]: inactive

Compound: O=S(=O)(NCCNC/C=C\c1ccc(Br)cc1)c1cccc2cnccc12
- Potency [1]: 14.1 µM (active)

Compound: CC(=O)[C@@H]1CC[C@@H]2[C@@H]3CC=C4C[C@H](OS(=O)(=O)O)CC[C@@]4(C)[C@H]3CC[C@]21C
- Potency [1]: inactive

Compound: OC[C@@H]1O[C@@H](n2cnc3c(NC4CCCCC4)ncnc32)[C@@H](O)[C@H]1O
- Potency [1]: inactive

Compound: CNC(=O)[C@@H]1O[C@@H](n2cnc3c(N)ncnc32)[C@@H](O)[C@H]1O
- Potency [1]: inactive

Compound: Nc1nc(Cl)nc2c1ncn2[C@@H]1O[C@@H](COP(=O)(O)OP(=O)(O)OP(=O)(O)O)[C@@H](O)[C@H]1O
- Potency [1]: inactive

Compound: COC(=O)[C@H](N)Cc1ccc(Cl)cc1
- Potency [2]: inactive

Compound: CC(C)C[C@H]1C(=O)N2CCC[C@@H]2[C@]2(O)O[C@](NC(=O)[C@H]3C=C4c5cccc6[nH]c(Br)c(c56)C[C@H]4N(C)C3)(C(C)C)C(=O)N12
- Potency [2]: inactive

Compound: COc1cc2nc(N3CCN(C(=O)OCc4ccccc4)[C@H](C(=O)NC(C)(C)C)C3)nc(N)c2cc1OC
- Potency [3]: 3.98 µM (active)
- Potency [2]: inactive

Compound: C=CCN1CCc2c(cc(O)c(O)c2Cl)[C@H](c2ccccc2)C1
- Potency [3]: inactive

Compound: CC[C@H](C)[C@@H]1O[C@]2(CC[C@@H]1C)C[C@H]1C[C@H](CC=C(C)[C@@H](O[C@H]3C[C@H](OC)[C@H](O[C@H]4C[C@H](OC)[C@H](O)[C@H](C)O4)[C@H](C)O3)[C@@H](C)C=CC=C3CO[C@@H]4[C@@H](O)C(C)=C[C@H](C(=O)O1)[C@@]34O)O2
- Potency [2]: inactive

Compound: N[C@H](CCCC(=O)O)C(=O)O
- Potency [1]: inactive

Compound: C[C@@H](COc1ccc(/C=C\c2ccccc2)cc1)[N+](C)(C)C
- Potency [2]: inactive
- Potency [1]: 4.47 µM (active)

Compound: COC(=O)[C@](C)(N)Cc1ccc(O)cc1
- Potency [3]: inactive

Compound: C[C@@]12C(=O)OC(=O)[C@@]1(C)[C@H]1CC[C@@H]2O1
- Potency [2]: inactive

Compound: O[C@H](CN1CCN(c2cccc(Cl)c2)CC1)C(c1ccccc1)c1ccccc1
- Potency [2]: 7.94 µM (active)

Compound: COc1cc2c(cc1O)CC[C@@H]1[C@@H]2CC[C@@]2(C)[C@H](O)CC[C@H]12
- Potency [1]: inactive
